Measurements from PubChem BioAssay AID1159580 (chemical genetic matrix, 2015).
Out of some 5,500 compounds screened, about 2,000 (36%) were called active. About 18% were inconclusive and are not listed. Cut-off read from the data, not from the text of the source: active = normalized growth mostly below about 0.91 (no sharp cut-off); inconclusive = no clear call, values can overlap the other calls; inactive = mostly above about 0.92. The list shows a part of the results.

Assay: chemical genetic growth profiling, strain panel (AID 1159580);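 note: tested at 20 µM; growth read once vehicle control cultures reached saturation at 30 °C; 1 = growth at the plate median or of vehicle wells; lower values mean less growth of the strain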
Conditions: S. cerevisiae deletion strains, growth OD

Measured: normalized growth

COc1ccc(CCN(C)CCCC(C#N)(c2cc(OC)c(OC)c(OC)c2)C(C)C)cc1OC (stereo not given)
inactive: locus YAL040C, strain CLN3, hits give low values 1.01 | locus YCL061C, strain MRC1 (second series), hits give low values 0.995 | locus YDR150W, strain NUM1, hits give low values 1.01 | locus YDR363W, strain ESC2, hits give low values 0.97 | locus YER002W, strain NOP16, hits give low values 1.03 | locus YGR078C, strain PAC10, hits give low values 1.03 | locus YJR075W, strain HOC1, hits give low values 1 | locus YMR307W, strain GAS1, hits give low values 1.02 | locus YNL153C, strain GIM3, hits give low values 1.02 | locus YNL175C, strain NOP13, hits give low values 1.01 | locus YNL197C, strain WHI3, hits give low values 1.01 | locus YNL224C, strain SQS1, hits give low values 1.01 | locus YOR083W, strain WHI5 (second series), hits give low values 1 | locus YPL055C, strain LGE1, hits give low values 1 | locus YPL241C, strain CIN2, hits give low values 1.01
